From PubChem BioAssay (NCI) come the findings set out here.

Where “and” joins values, the source holds several entries; their conditions need not be identical. Equal values may be shown once. This is part of a sample that, as a whole, favours compounds with a hit. Of some 83,000 tested, about 20% had one in any assay.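 Each cell line was grown in a 96-well plate and treated with one concentration of compound for 48 hours. Values below 10 were considered active.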 A number with no mark means an inactive call. Calls of active or inactive are those of the source.

What all share (assay): NCI-60 one-dose screen, 48 h (100 = growth as untreated, 0 = no growth, -100 = all killed)
Settings in all cases: 10 µM unless noted

Assay [1] has as its system NCI-H23 lung.
Assay [2] relates to NCI-H226 lung.
The test system of assay [3] is NCI-H322M lung.
In assay [4] the test system is HOP-62 NSCLC.
Assay [5] has as its system NCI-H460 lung.
In assay [6] the test system is HOP-92 NSCLC.
Assay [7] has as its system NCI-H522 lung.
Assay [8] relates to 786-0 renal.
Assay [9] concerns COLO 205 colon.
For assay [10], the system named is DU-145 prostate.
Assay [11] has as its system K-562 leukemia.
Assay [12] has as its system MALME-3M melanoma.
Assay [13] concerns MDA-MB-231 breast.
For assay [14], the system named is RXF 393 renal.
For assay [15], the system named is SF-268 CNS.
In assay [16] the test system is SF-295 CNS.
In assay [17] the test system is SF-539 CNS.
The test system of assay [18] is UACC-257 melanoma.
Assay [19] deals with M14 melanoma.
In assay [20] the test system is A549/ATCC NSCLC.

Consider `O=C(Oc1ccc(CO[N+](=O)[O-])cc1)c1ccccc1`, for which the growth was -71.1% (active) in [1]; -96.5% (active) in assay [2]; -88.1% (active) in assay [3]; -86.5% (active) in [4]; -65.3% (active) in [5]; -88% (active) in assay [6]. In addition, the growth is -67.2% (active) in [7]; -87.7% (active) in [8]; -74.2% (active) in assay [9]; -94.6% (active) in assay [10]; -37.1% (active) in [11]; -69.9% (active) in assay [12]. The growth in assay [13] was -80.6% (active); in assay [14], -86.2% (active); in assay [15], -84.8% (active); in assay [16] it was -91.9% (active); in assay [17], -90% (active); in [18], -78% (active). Further, the growth in [19] is -83% (active).

For the compound `CCCCCCCCN(CCCCCCCC)CC(O)c1cc(Cl)ccc1OC` (stereo not drawn), the growth in assay [1] is 56%; in assay [2] it was 62%; in assay [3] it was 94.7%; in assay [4], 80.8%; in assay [5], 62.6%; in [6], 66%. Besides, the growth in assay [7] is 68%; in [8], 72.7%; in assay [9], 55.5%; in assay [10], 81.8%; in assay [11], 50.1%; in assay [12] it was 99.5%. For the same compound, the growth in assay [13] was 51.6%; in assay [14], 51.9%; in [15] it was 84.4%; in [16] it was 76.9%; in assay [17], 77.8%; in [18] it was 90.4%. The growth in [19] was 84.9%.

As for `CCNC(=O)Nc1ncccc1OCc1ccc(F)cc1`, the growth in assay [1] was 87.1%; in assay [2], 106%; in assay [3], 105%; in [4] it was 95.3%; in assay [5], 105%; in [6] it was 108%. The growth was 86.2% in assay [7]; 92.8% in [8]; 115% in assay [9]; 97.8% in assay [10]; 99.6% in assay [11]; 106% in [12]. Besides, the growth in [13] is 115%; in assay [14], 125%; in assay [15], 94.3%; in assay [16], 97.8%; in [17], 102%; in [18], 102%. The growth in assay [19] is 109%.

On to `COc1ccc(C/C(C)=C(/c2ccc(OCCN3CCCC3)cc2)c2ccc(OC(=O)NCc3ccccc3)cc2)cc1`, for which the growth in assay [1] is 93.6%; in assay [2] it was 102%; in [3] it was 92%; in [4], 91.9%; in assay [5], 63.8%; in assay [6], 66.2%. Moreover, the growth in assay [7] is 92.6%; in assay [8] it was 69.8%; in [9], 77%; in assay [10] it was 95%; in [11], 1.16% (active); in assay [12], 83.6%. In addition, the growth in [13] was 101%; in [14] it was 76.8%; in assay [15] it was 86.5%; in assay [16] it was 95.2%; in [17], 82.5%; in assay [18] it was 107%. Moreover, the growth in assay [19] is -20.8% (active).

On to `CCOC(=O)C1=C(C)NC(=O)NC1c1c(Cl)n(-c2ccccc2)c2ccccc12` (stereo not drawn), for which the growth was 74.7% in [1]; 86.5% in assay [2]; 80.5% in assay [3]; 86.7% in assay [4]; 96.1% in assay [5]; 59.5% in assay [6]. In addition, the growth in assay [7] was 66%; in [8], 83.1%; in [9] it was 107%; in assay [10], 85.7%; in [11], 43.4%; in assay [12] it was 86.2%. The growth in assay [13] was 81.5%; in assay [14], 55.6%; in assay [15] it was 86.7%; in [16] it was 85.5%; in [17] it was 87.9%; in assay [18], 88.3%. Further, the growth in [19] is 86.5%.

With `C=CCNC(=O)Cc1c(-c2ccc(OC)cc2)oc2c(OC)c3c(c(OC)c12)OCO3`, the growth in [1] is 96.2%; in assay [2], 101%; in [3] it was 97.9%; in [4], 105%; in assay [5], 102%; in assay [6], 114%. In addition, the growth in [7] is 92.7%; in [8], 104%; in assay [9], 117%; in assay [10], 104%; in [11] it was 102%; in [12], 106%. Further, the growth in assay [13] is 91.1%; in [14], 90.8%; in [15], 96.2%; in assay [16], 106%; in assay [17], 103%; in assay [18], 105%. Besides, the growth in assay [19] was 101%.

In the case of `Cc1nonc1-c1ccc2c(c1)OCO2`, the growth in assay [1] is 91.5% and 112%; in [2] it was 94.3%; in assay [3], 113% and 124%; in assay [4] it was 123% and 106%; in assay [5] it was 106%; in assay [7], 102% and 103%. Also, the growth in assay [20] is 90.6% and 98.2%; in assay [8], 104% and 107%; in [9] it was 114% and 140%; in assay [10] it was 94.4% and 109%; in assay [11] it was 101%; in assay [12], 116% and 142%. Moreover, the growth in [13] is 96.8% and 110%; in assay [14] it was 96.8% and 99.4%; in assay [15], 89.9% and 95%; in assay [16], 91.4% and 101%; in assay [17] it was 111% and 95.7%; in assay [18] it was 104% and 111%. In assay [19], the growth is 110% and 108%.
